Test results taken from PubChem BioAssay (NCATS).
Results filed as inconclusive are left out. Calls of active or inactive are those of the source. Calls follow the shape of the dose curve; as a rule, active = well fitted curve in the direction sought with a large enough effect; inconclusive = small, poorly fitted or top-dose-only effect, or another doubt; inactive = no such curve, though single readings can be large; an effect the other way counts as inactive or inconclusive.

Tests used:
[1] = tested on: CRL-7250; assay: Cytotoxic Profiling of Annotated Libraries Using Quantitative High-Throughput Screening (AID 1296008); conditions: Five cell lines viability, CellTiter-Glo ATP luminescence, 48-72 h; max response: stronger effect = lower value; also: nearly all actives have a fitted effect of over 60% in size; as to max response: % is scaled to controls: 0 for no effect and ±100 for the full control effect
Summary of the method: (§1)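 Cells exposed to compounds for 48 or 72 hr at 37 degrees Celsius. Viability read as ATP-coupled luminescence with CellTiter-Glo after 10 min at room temperature.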

[2] = tested on: HaCat; assay: as above; conditions: Five cell lines viability, CellTiter-Glo ATP luminescence, 48-72 h; max response: stronger effect = lower value
Summary of the method: as §1

[3] = tested on: KB-3-1; assay: as above; conditions: Five cell lines viability, CellTiter-Glo ATP luminescence, 48-72 h; max response: stronger effect = lower value
Summary of the method: as §1

[4] = tested on: NIH3T3; assay: as above; conditions: Five cell lines viability, CellTiter-Glo ATP luminescence, 48-72 h; max response: stronger effect = lower value
Summary of the method: as §1

[5] = tested on: HACAT; assay: qHTS assay to identify novel small-molecules to repurpose for Merkel cell carcinoma treatment (AID 1296009); conditions: MCC and control cell lines, CellTiter-Glo viability, 72 h; at 44.8 µM (top of the series) unless noted; also: nearly all actives have a fitted effect of over 60% in size
Summary of the method: (§2)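 Cells were treated for 72 hr at 37 degree celsius with compounds in 8- or 11-point dose response. Viability was read by CellTiter-Glo luminescence, normalized to no-cell (cytotoxicity) and DMSO controls.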

[6] = tested on: NIH3T3; assay: as above; conditions: MCC and control cell lines, CellTiter-Glo viability, 72 h; series mostly up to 44.8 µM
Summary of the method: as §2

[7] = tested on: C33A; assay: Primary qHTS to identify gynecologic anti-cancer compounds using libraries of approved drugs and bioactive compounds (AID 1345084); conditions: Gynecologic cancer cell panel viability, ATPlite luminescence, 48 h; series mostly up to 57.5 µM; also: % is scaled to controls: 0 for no effect and ±100 for the full control effect; nearly all actives have a fitted effect of over 55% in size
Summary of the method: (§3)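 Cells, 1,000 per well, plated 16 h, then exposed 48 h at 37 C to compounds. Viability by ATPlite luminescence after 15 min at room temperature.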

[8] = tested on: CAOV3; assay: as above; conditions: Gynecologic cancer cell panel viability, ATPlite luminescence, 48 h; series mostly up to 57.5 µM
Summary of the method: as §3

[9] = tested on: CASKI; assay: as above; conditions: Gynecologic cancer cell panel viability, ATPlite luminescence, 48 h; series mostly up to 57.5 µM
Summary of the method: as §3

[10] = tested on: Es-2; assay: as above; conditions: Gynecologic cancer cell panel viability, ATPlite luminescence, 48 h; series mostly up to 57.5 µM
Summary of the method: as §3

[11] = tested on: HeLa; assay: as above; conditions: Gynecologic cancer cell panel viability, ATPlite luminescence, 48 h; series mostly up to 57.5 µM
Summary of the method: as §3

[12] = tested on: Hek293T; assay: as above; conditions: Gynecologic cancer cell panel viability, ATPlite luminescence, 48 h, control line for the selectivity index; series mostly up to 57.5 µM
Summary of the method: as §3

[13] = tested on: JEG-3; assay: as above; conditions: Gynecologic cancer cell panel viability, ATPlite luminescence, 48 h; series mostly up to 57.5 µM
Summary of the method: as §3

[14] = tested on: OV90; assay: as above; conditions: Gynecologic cancer cell panel viability, ATPlite luminescence, 48 h; series mostly up to 57.5 µM
Summary of the method: as §3

[15] = tested on: PA-1; assay: as above; conditions: Gynecologic cancer cell panel viability, ATPlite luminescence, 48 h; series mostly up to 57.5 µM
Summary of the method: as §3

CCn1c(=O)n([C@H]2CCCN(c3nccc(-c4cc5ccccc5o4)n3)C2)c2ccccc21
inactive: outcome [1] | outcome [2] | max response [3] -9.5% | outcome [4] | outcome [5] | Potency [6] | Potency [7] | Potency [8] | Potency [9] | Potency [10] | Potency [11] | Potency [12] | Potency [13] | Potency [14] | Potency [15]

Fc1ccc2c(CCNCc3cccc(OCC(F)(F)C(F)F)c3)c[nH]c2c1
inactive: max response [1] 4.88% | outcome [2] | max response [3] 7.73% | outcome [4] | outcome [5] | Potency [6] | Potency [7] | Potency [8] | Potency [9] | Potency [10] | Potency [11] | Potency [12] | Potency [13] | Potency [14] | Potency [15]

CC(C)c1c(O)ccc2c1CC[C@H]1C(C)(C)CCC[C@]21C
inactive: outcome [1] | outcome [2] | max response [3] 7.3% | outcome [4] | outcome [5] | Potency [6] | Potency [7] | Potency [8] | Potency [9] | Potency [10] | Potency [11] | Potency [12] | Potency [13] | Potency [14] | Potency [15]

O=C([C@@H](Cc1cccc(C(F)(F)F)c1)NS(=O)(=O)c1cc(F)c2c(c1)CCNC2)N1CCCC1
inactive: outcome [1] | outcome [2] | outcome [3] | outcome [4] | outcome [5] | Potency [6] | Potency [7] | Potency [8] | Potency [9] | Potency [10] | Potency [11] | Potency [12] | Potency [13] | Potency [14] | Potency [15]

COc1cc(/C=C2\CC[C@H]3COC[C@@H](c4cc(F)c(F)c(F)c4)N3C2=O)ccc1-n1cnc(C)c1
inactive: max response [1] 3.12% | outcome [2] | outcome [3] | outcome [4] | outcome [5] | Potency [6] | Potency [7] | Potency [8] | Potency [9] | Potency [10] | Potency [11] | Potency [12] | Potency [13] | Potency [14] | Potency [15]

Cc1cc(NC(=O)NCCN2CCC(O)(Cc3ccccc3)CC2)c2ccccc2n1
inactive: max response [1] 2.34% | outcome [2] | max response [3] -1.93% | outcome [4] | outcome [5] | Potency [6] | Potency [7] | Potency [8] | Potency [9] | Potency [10] | Potency [11] | Potency [12] | Potency [13] | Potency [14] | Potency [15]

CC1(C)C2CCC(CO[C@@H]3O[C@H](CO[C@@H]4OC[C@](O)(CO)[C@H]4O)[C@@H](O)[C@H](O)[C@H]3O)C1C2 (stereo not given in full)
inactive: max response [1] 1.81% | outcome [2] | outcome [3] | outcome [4] | outcome [5] inactive [at 17.4 µM] | Potency [6] | Potency [7] | Potency [8] | Potency [9] | Potency [10] | Potency [11] | Potency [12] | Potency [13] | Potency [14] | Potency [15]

CC(C)(O)c1ccc2c(c1)ncn2-c1cccc(-c2ccccc2C#N)c1
inactive: outcome [1] | outcome [2] | max response [3] -0.453% | outcome [4] | outcome [5] | Potency [6] | Potency [7] | Potency [8] | Potency [9] | Potency [10] | Potency [11] | Potency [12] | Potency [13] | Potency [14] | Potency [15]

CC(=O)OCC(=O)[C@@]12O[C@@H]1C[C@H]1[C@@H]3CC=C4C[C@@H](O)CC[C@]4(C)[C@H]3CC[C@@]12C
inactive: max response [1] 1.57% | outcome [2] | outcome [3] | outcome [4] | outcome [5] | Potency [6] | Potency [7] | Potency [8] | Potency [9] | Potency [10] | Potency [11] | Potency [12] | Potency [13] | Potency [14] | Potency [15]

CC1=CC2/C=C(\C)CCC(O)C/C=C/C(=O)OC23C(=O)NC(CC(C)C)C3C1C (stereo not given)
inactive: max response [1] -1.17% | outcome [2] | outcome [3] | outcome [4] | outcome [5] inactive [at 17.4 µM] | Potency [6] | Potency [7] | Potency [8] | Potency [9] | Potency [10] | Potency [11] | Potency [12] | Potency [13] | Potency [14] | Potency [15]

COc1ccc(CCN(C)CCCOc2nsc(-c3ccccc3)n2)cc1OC
inactive: outcome [1] | outcome [2] | max response [3] -3.88% | outcome [4] | outcome [5] | Potency [6] | Potency [7] | Potency [8] | Potency [9] | Potency [10] | Potency [11] | Potency [12] | Potency [13] | Potency [14] | Potency [15]

COc1ccc2cc(-c3cc(-c4cc(Cl)cc(Cl)c4)nn3C(C)c3ccc(C(=O)NCCC(=O)O)cc3)ccc2c1 (stereo not given)
inactive: max response [1] 2.03% | outcome [2] | max response [3] -23.8% | outcome [4] | outcome [5] | Potency [6] | Potency [7] | Potency [8] | Potency [9] | Potency [10] | Potency [11] | Potency [12] | Potency [13] | Potency [14] | Potency [15]

CCOC(=O)CCNc1cc(N2CCc3ccccc3CC2)nc(-c2cccnc2)n1
inactive: outcome [1] | outcome [2] | outcome [3] | outcome [4] | outcome [5] | Potency [6] | Potency [7] | Potency [8] | Potency [9] | Potency [10] | Potency [11] | Potency [12] | Potency [13] | Potency [14] | Potency [15]
